These results are taken from PubChem BioAssay AID1259354 (Paczesny and Yang Labs, IUPUI and University of Michigan, 2018).

Several values for one entry are separate records, joined by “and”; a condition that tells them apart may be missing. Identical values can stand only once. Among all 78,000 compounds or so, about 1,800 (2.3%) were called active. Another 27% or so got no clear call; they are omitted. Cut-off read from the data, not from the text of the source: active = inhibition above about 30%; inconclusive = mostly about 10% to 28%; inactive = weaker than that. The full list was thinned out, with actives kept by preference.

This experiment deals with Interleukin-1 receptor-like 1 (Homo sapiens) (UniProt Q01638). In words: blocks human ST2 binding to IL-33, primary screen, biochemical, AlphaLISA (AID 1259354). Conditions: AlphaLISA ST2-Fc/biotin-IL-33 interaction, 1 h; at 17 µM, stronger effect = higher value.
Sequence of Interleukin-1 receptor-like 1 (Homo sapiens) (Q01638 whole entry, looked up): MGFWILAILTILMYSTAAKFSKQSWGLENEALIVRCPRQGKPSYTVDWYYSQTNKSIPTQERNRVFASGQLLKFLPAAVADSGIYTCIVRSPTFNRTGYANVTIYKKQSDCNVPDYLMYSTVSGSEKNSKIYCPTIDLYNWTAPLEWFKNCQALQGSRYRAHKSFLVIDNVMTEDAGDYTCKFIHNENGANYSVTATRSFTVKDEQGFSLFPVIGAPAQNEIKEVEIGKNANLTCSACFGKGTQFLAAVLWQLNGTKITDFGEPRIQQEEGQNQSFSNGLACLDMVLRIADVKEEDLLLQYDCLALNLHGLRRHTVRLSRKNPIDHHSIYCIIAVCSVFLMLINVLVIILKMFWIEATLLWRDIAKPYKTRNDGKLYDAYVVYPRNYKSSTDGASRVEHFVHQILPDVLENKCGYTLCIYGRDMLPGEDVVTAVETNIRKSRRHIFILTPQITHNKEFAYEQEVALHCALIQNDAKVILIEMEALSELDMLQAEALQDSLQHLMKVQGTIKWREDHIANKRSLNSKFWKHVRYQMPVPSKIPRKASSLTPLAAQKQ
Turning to `CC(C)NC(=O)C(CCO)NC(C)C` (stereo not drawn), the inhibition entry is “inactive”.
Turning to `Cc1nn(-c2ccccn2)c2c1C(=O)/C(=C/Nc1cccc(C(F)(F)F)c1)CC2`, the inhibition is 35% (active).
Regarding `Cc1cc(/C=C2/C(=O)NC(=O)N(C)C2=O)c(C)n1-c1ccc(Cl)c(Cl)c1`, the inhibition is 34% (active).
With `Cc1ccc(C(=O)Nc2ccc3nn(-c4ccccc4)nc3c2)cc1` the entry was “inactive”; with `O=c1/c(=C/c2cccc([N+](=O)[O-])c2)sc2n1CN(c1cccc(C(F)(F)F)c1)CN=2`, “inactive”.
For the compound `N#Cc1c2c(c(-n3ccnc3)n3c1nc1ccccc13)CCC2`, the inhibition entry was “inactive”.
On to `CNc1nc2c(C)cccn2c(=O)c1C=Nc1ccc(OC)cc1`, for which the inhibition was 98% (active).
`CN(C)c1ccc(/C=C\c2nc3ccccc3c(=O)n2-c2ccc(C(=O)O)cc2)cc1`: the inhibition result is “inactive”.
Consider `CC1CC(C)CN(C2CC(=O)N(c3ccc(Br)cc3Br)C2=O)C1` (stereo not drawn), for which the inhibition result is “inactive”.
`O=C(Nc1ccc([N+](=O)[O-])cc1Cl)c1cccc(Br)c1`: the inhibition result was “inactive”.
The entry for `CC(c1cccs1)N(C)Cc1ccc(C#CC(C)(C)O)s1` (stereo not drawn) is “inactive”.
With `CC1=Nc2c(ccc3cccnc23)C1(C)C` the figure was 36% (active).
Consider `N#Cc1nc(COc2ccc(Cl)cc2)oc1N1CCCC1`, for which the inhibition was 73% (active).
Take `N#CC(C(=O)Nc1cccc(C(F)(F)F)c1)=C1CCCCCC1`: the inhibition result was “inactive”.
Regarding `O=C(CSC1=Nc2ccccc2C2=NC(Cc3ccccc3)C(=O)N12)NC1CCCCC1` (stereo not drawn), the inhibition result is “inactive”.
Consider `Cc1cc(C)c(C#N)c(SCC(=O)c2ccc3c(c2)OCO3)n1`, for which the inhibition entry is “inactive”.
For `Cn1c(CC2CCNCC2)nnc1SCCOc1ccc(Cl)cc1`, the inhibition entry is “inactive”.
Regarding `Cn1c(=O)c2c(nc(Cl)n2CC(=O)NC(C)(C)C)n(C)c1=O`, the inhibition result was “inactive”.
With `CCN(CC)C(=O)Cn1cnc2sc(C(=O)Nc3cccc(C(F)(F)F)c3)c(C)c2c1=O` the entry was “inactive”; with `COc1ccc(-c2cnc(N)cn2)cc1C`, “inactive”; with `Cc1cccc(NC(=O)CN2C(=O)CC(c3ccccc3)=Nc3ccccc32)c1`, “inactive”.
With `Cc1nc(-c2cccc(NC(=O)C3CCN(c4ccccc4)C3=O)c2)no1` (stereo not drawn) the figure was 37% (active); with `CCC(C)(C)C1CCc2c(sc(NC(=O)c3cc(OC)c(OC)c(OC)c3)c2C(N)=O)C1` (stereo not drawn), “inactive”.
For `CCc1ccc(NC(=O)c2ccc(CN3CCOCC3)cc2)cc1`, the inhibition entry was “inactive”.
As for `Cc1cccc(C)c1NC(=O)c1ccc(F)cc1`, the inhibition entry is “inactive”.
The figure for `C=CCn1c(-c2ccccc2)csc1=Nc1ccc(O)cc1` is 53% (active) and 41% (active); for `O=C(Nc1cccc([N+](=O)[O-])c1)c1cccc(Cl)c1Cl` it is “inactive”; for `CC1CCc2nc(NC(=O)c3ccc(S(=O)(=O)N4CCc5ccccc54)cc3)sc2C1` (stereo not drawn) it is 30% (active).
For `CCCOc1ccc(CC(=O)O)cc1OC`, the inhibition result is “inactive”.
As for `O=C(c1ccco1)N1CCN(c2ccc([N+](=O)[O-])cc2)CC1`, the inhibition entry is “inactive”.
`CCOc1ccc(-n2c(C)cc(C(=O)CN3CCC(C)CC3)c2C)cc1`: the inhibition result was “inactive”.
For `CC(=O)c1ccc(NC(=O)CCC2CCCCC2)cc1`, the inhibition entry was “inactive”.
Turning to `O=C(C1CCCN(Cc2c[nH]c3ccccc23)C1)N1CCCCCC1` (stereo not drawn), the inhibition entry was “inactive”.
In the case of `Cc1ccc(-n2c(SCC(=O)Nc3ccccc3C(F)(F)F)nc3c(c2=O)SCC3)cc1`, the inhibition entry was “inactive”.
Regarding `CCOc1ccc2c(=O)c(Oc3ccc(F)cc3)c(C)oc2c1`, the inhibition result was “inactive”.
The entry for `COCc1cc(CNC(=O)c2csc3c2CCCC3)[nH]n1` is “inactive”; for `CN(C)CCCN1C(=O)C(=O)C(=C(O)c2ccc(F)cc2)C1c1ccncc1` (stereo not drawn) it is “inactive”; for `Nc1nonc1-n1nnc(CN2CCCCC2)c1CN1CCCCC1` it is “inactive”.
For `COc1ccc(-c2cccc(-n3cccn3)c2)cc1C(N)=O`, the inhibition entry is “inactive”.
The entry for `CN(Cc1ccccc1)C(=O)c1cc(-c2ccc(Cl)cc2)on1` is “inactive”; for `N#Cc1c(-n2ncnc2-c2ccccc2)sc2c1CCCC2` it is 31% (active); for `OCCNc1c(F)c(F)nc(N2CCOCC2)c1F` it is “inactive”.
The entry for `COc1ccccc1C(=O)N/C(=C\c1ccc2c(c1)OCO2)C(N)=O` is “inactive”; for `COc1ccc(-c2nc3cc(N=Cc4cccc(OC)c4O)ccc3o2)cc1` it is 43% (active); for `O=C(c1cscn1)N1CCCC(CCc2ccccc2C(F)(F)F)C1` (stereo not drawn) it is “inactive”.
As for `CC(C)c1ccc(C(=O)NC2CC2)cc1`, the inhibition entry was “inactive”.
The figure for `CCc1ccc(S(=O)(=O)N=C2C=C(Br)C(=O)c3ccccc32)cc1` is 36% (active).
Regarding `FC(F)(F)c1cccc(NCn2nnc3ccccc32)c1`, the inhibition result is “inactive”.
The entry for `CN1C(N)=NC(=O)/C1=C/c1cc(Br)c(O)c(Br)c1` is “inactive”; for `CCCc1n[nH]c(=O)n1-c1ccccc1Cl` it is “inactive”; for `CSCc1nnc(NC(=O)c2ccc(S(=O)(=O)N3CCCc4ccccc43)cc2)o1` it is “inactive”.
With `COc1ccc(/C=C2\SC(=O)N(c3ccc(C)cc3)C2=O)cc1` the entry was “inactive”; with `COC(=O)CNS(=O)(=O)c1ccc(OC)cc1`, “inactive”.
